PNC assembly inh: perinucleolar compartment assembly inhibition | PC3M PTB-GFP, PNC prevalence imaging, 16 h; stronger effect = lower value | 3.1% of 140,000 active | activity change (PNC), negative = inhibition, % at 10 µM;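 active = readout at or below -70, meaning at least 70% loss of cells showing the perinucleolar compartment, a nuclear body marking cancer cells; inconclusive = readout between -30 and a set limit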;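 note: plate controls were DMSO wells for no effect and camptothecin positive control wells for full effect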
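PC3M cells stably expressing PTB-GFP, 750–1000 cells/well, treated 16 h at 37 °C with compound (23 nl of library stock), in duplicate. After paraformaldehyde fixation and Hoechst stain, imaged at 20x; PNC prevalence scored by image analysis.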
ALDH1A1 block: inhibitors of human aldehyde dehydrogenase 1A1; 7.3% of 220,000 active; Potency, µM (top dose mostly 75.3 µM), inactives show at the top dose activity, negative = inhibition, hits mostly inhibitors; P00352; Purified ALDH1A1, NADH fluorescence, propionaldehyde substrate;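 note: potency is the fitted concentration of half-maximal effect; plate controls were no enzyme wells and a reference inhibitor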
IMPase cell inh: membrane-permeable compound that blocks inositol monophosphatase; CHO-M1 cells, IP1 accumulation, HTRF TR-FRET ratio; inhibition (IP1 accumulation), % at 46.1 µM; AID 901; 120,000 tested, under 10 active; P97697; active = well fitted curve in the direction sought with a large enough effect in the signal ratio, not every such curve was filed as active; inconclusive = small, poorly fitted or top-dose-only effect, or a change in a side signal; inactive = no such curve, though single readings can be large or run the other way; the % refers to the signal ratio;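 note: cells stimulated with carbachol in lithium chloride buffer; plate controls were DMSO basal wells for no effect and reference inhibitor wells for full effect; higher means more IMPase inhibition seen as more IP1 and lower FRET ratio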
Target sequence (P97697 whole entry, looked up): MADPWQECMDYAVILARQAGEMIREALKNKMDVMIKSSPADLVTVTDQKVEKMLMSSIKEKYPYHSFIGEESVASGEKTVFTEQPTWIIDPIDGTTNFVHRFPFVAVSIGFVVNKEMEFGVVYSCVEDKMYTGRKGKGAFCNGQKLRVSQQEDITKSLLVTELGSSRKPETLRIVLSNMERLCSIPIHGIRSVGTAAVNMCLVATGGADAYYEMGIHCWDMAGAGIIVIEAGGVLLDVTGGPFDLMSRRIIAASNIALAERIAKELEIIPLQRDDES
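Measured: the HTRF emission ratio (665/620 nm) plus the 620 nm donor channel, each fitted to the Hill equation to give AC50. Cells were CHO-M1 given compounds up to 46 uM and a 30 min carbachol stimulation at 37C.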
HPGD block: HPGD (human) dehydrogenase inhibition; P15428; 4.3% of 150,000 active; AID 894; purified HPGD, NADH fluorescence kinetic, PGE2 substrate; Potency, µM, without a hit: at the highest dose activity change, negative = inhibition, hits mostly inhibitors; note: potency is the fitted concentration of half-maximal effect
Target sequence (P15428 whole entry, looked up): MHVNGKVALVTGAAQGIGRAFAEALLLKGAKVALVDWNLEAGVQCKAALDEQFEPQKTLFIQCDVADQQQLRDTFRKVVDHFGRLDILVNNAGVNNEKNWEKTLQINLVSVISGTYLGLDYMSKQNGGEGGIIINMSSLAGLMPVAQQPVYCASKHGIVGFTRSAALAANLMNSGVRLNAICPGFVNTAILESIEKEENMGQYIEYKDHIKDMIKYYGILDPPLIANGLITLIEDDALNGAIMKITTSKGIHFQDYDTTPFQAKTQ
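NADH formation kinetics: reaction with 30 uM PGE2 and 1 mM NAD+ (final), 20 nM enzyme, Tris-HCl pH 8 with Tween 20, after 15 min compound preincubation at room temperature. Fluorescence change, last versus first of five reads.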
IMPase Li inh: cell-permeable IMPase inhibitors with lithium potentiation; Potency, µM (titrated, usually from 59.4 µM), without a hit: at the top dose activity, negative = IMPase inhibition, actives largely listed as inhibitors; 0.35% of 210,000 active; AID 1457; CHO-M1 cells, IP1 TR-FRET (IP-One), carbachol + lithium; active = well fitted curve in the direction sought with a large enough effect; inconclusive = small, poorly fitted or top-dose-only effect, or another doubt; inactive = no such curve, though single readings can be large; an effect the other way counts as inactive or inconclusive;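 note: IP1 builds up when IMPase is blocked and the TR-FRET signal falls; potency is the fitted concentration of half-maximal effect; plate controls were basal vehicle for no effect and high inhibitor control for full effect; nearly all actives have a fitted effect of over 50% in size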
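CHO-M1, 2000 cells/well, 16–30 h culture; cpd + low Li+, 30 min 37C; lysis with d2-IP1/Eu-anti-IP1 Ab, 10 min RT; TR-FRET 665/620 ratio and 620 channel; AC50 via Hill.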
12-hLO inh: 12-hLO (ALOX12) enzyme inhibition; 0.12% of 150,000 active; Potency, µM (titrated, usually from 57.1 µM), without a hit: at the top dose activity change, negative = inhibition, actives largely listed as inhibitors; purified 12-hLO, xylenol orange hydroperoxide absorbance; AID 1452; P18054; active = well fitted curve in the direction sought with a large enough effect; inconclusive = small, poorly fitted or top-dose-only effect, or another doubt; inactive = no such curve, though single readings can be large; an effect the other way counts as inactive or inconclusive; note: potency is the fitted concentration of half-maximal effect; nearly all actives have a fitted effect of over 55% in size
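Purified human 12hLO (150 nM), preincubated 15 min with compound, then 40 uM arachidonic acid for 30 min, room temperature, Hepes pH 7.0 with 0.01% Triton X-100. Hydroperoxide detected by ferrous iron/xylenol orange; 573/405 nm absorbance ratio gives reaction progress.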
An asterisk follows results filed as active; ? = inconclusive; . = not tested or not shown; ! = a repeat was not active; [ ] = dose if it differs, or a comment. Rows were chosen to be rich in hits. Some 11% of all compounds tested hit in one or more screens of this group. Unless noted, calls come from the whole dose curve; as a rule, active = well fitted inhibition curve with a large enough effect (not every such curve was filed as active); inconclusive = small, poorly fitted or top-dose-only effect, or another doubt; inactive = no such curve, though single readings can be large or run the other way. Unless noted, % is set by controls: 0 for no effect and ±100 for the full control effect.

SMILES	PNC assembly inh	ALDH1A1 block	IMPase cell inh	HPGD block	IMPase Li inh	12-hLO inh
O=C(NC1CC2CCC1C2)c1ccc(CN2CCOCC2)cc1 (configuration not stated)	?	?	6	-21%	1%[38.3 µM]	-4%
CNC(=S)N/N=C/c1cn(CCOc2cccc(OC)c2)c2ccccc12	16	?	.	16µM*	13%	?
COc1ccc(NC(=S)NNC(=O)c2cccs2)cc1	-84*	?	.	-9%	-4%	-3%
CCOC(=O)c1cc(-c2ccccc2)n(CC(=O)NC(C)(C)C)c1C	.	?	.	.	14%	.
Cc1ccc(-c2nnc3n2CCCCC3)cc1	-24	-10%	-8	5µM*	-1%[38.3 µM]	-2%
COc1cc(OC)cc(C(=O)NC(=S)Nc2ccc(NC(=O)c3ccco3)cc2)c1	6	?	.	-12%	1%	-1%
Cc1cc(/C=C(\C#N)C(=O)Nc2ccc(Cl)cc2)c(C)n1-c1ccc(N2CCOCC2)c([N+](=O)[O-])c1	?	?	.	-6%	6%	1%
O=C(C1=C(O)C(=O)N(CC2CCCO2)C1c1cccnc1)c1ccco1 (configuration not stated)	-10	-8%	?	-16%	13µM*	-9%
CCC(=O)Nc1ccc(SC#N)cc1C	-8	2.5µM*	0	-16%	-1%[38.3 µM]	2%
O=C(Nc1nccs1)c1ccc(COc2ccccc2Br)o1	-88*	2%	1	-25%	3%	-4%
COc1cc(OC)cc(C(=O)N2CCN(Cc3ccccc3[N+](=O)[O-])CC2)c1	.	1.4µM*	.	.	4%	.
O=C(NCCN1CCCC1)c1ccc(Cc2nc3ccccc3[nH]2)cc1	.	9%	.	-3%	.	0%
CCCn1c(NCc2cccc(OC)c2O)nc2ccccc21	?	6.3µM*	?	4%	0%	-12%
CCn1cc(Br)c(C(=O)Nc2ccc(F)c(Cl)c2)n1	?	-11%	14	-16%	-4%[38.3 µM]	-7%
CN(c1cccc(NC(=O)COc2ccccc2)c1)S(C)(=O)=O	-111*	-8%	-5	-17%	11%[38.3 µM]	-11%
O=C(Nc1nc(-c2cc3ccccc3oc2=O)cs1)c1ccc(Br)o1	?	?	-3	?	17%[38.3 µM]	20µM*
COc1ccc(OC)c(C2=Nn3c(nnc3-c3ccco3)SC2)c1	38	-5%	2	28µM*	5%[38.3 µM]	-4%
CCn1c(CNC(=O)c2ccco2)nnc1SCC(=O)c1ccccc1	.	7%	.	.	7%	.
COc1ccc(Cc2noc(CN3CCN(Cc4cccc(Cl)c4)CC3)n2)cc1OC	.	8.9µM*	.	.	11%	.
COc1ccc(N2C(=O)CC(Nc3ccc(C)cc3)C2=O)cc1 (configuration not stated)	13	-3%	6	-11%	-7%[38.3 µM]	3%
CC[C@](N)(C(=O)O)C(C)C	.	-4%[13.5 µM]	.	-2%	3%	-1%[11.4 µM]
CN(C)c1ccc(-c2cc(N(C)Cc3ccco3)ncn2)cc1	.	?	.	.	-2%	.
O=C(NCc1ccncc1)c1cn(-c2ccccc2)nc1-c1cccnc1	.	-5%	.	.	6%	.
CCCCCCCCCCCCC/C=C/[C@@H](O)[C@H](CO)NC(C)=O	.	2%	.	.	-4%	.
CCCCC[C@H](O)/C=C/[C@H]1C=CC(=O)[C@@H]1C/C=C\CCCC(=O)O	-96*	40µM*!	.	22µM*!	3%	-15%
SMILES	PNC assembly inh	ALDH1A1 block	IMPase cell inh	HPGD block	IMPase Li inh	12-hLO inh
COc1ccc(/C=N/O)cc1COc1ccc(NC(C)=O)cc1	18	2%	?	25µM*	1%	16%
COc1ccc(-c2[nH]ncc2CN2CCN(C3CCCCC3)C(=O)C2)cc1F	.	1.4µM*	.	.	7%	.
Cn1c(NC(=O)CCc2ccccc2)cc(=O)n(C)c1=O	10	?	1	-6%	3%[38.3 µM]	-2%
S=C(NCc1ccccn1)Nc1ccc(Cl)cc1	-17	?	1	-11%	-7%[38.3 µM]	-7%
COc1ccccc1C(=O)NC(=S)Nc1ccc(NC(=O)c2ccco2)cc1	.	13µM*	.	.	13%	.
O=[N+]([O-])c1ccccc1CNC1CCCCCC1	.	14µM*	.	.	13%	.
C[C@H]1COc2c(N3CCN(C)CC3)c(F)cc3c(=O)c(C(=O)NCc4ccco4)cn1c23	.	?	.	-18%	5%	.
COCCNC(=S)N/N=C1\CC(C)CC(C)(C)C1 (configuration not stated)	.	8.9µM*	.	.	9%	.
COc1ccc(-c2cc(C(F)(F)F)nc(SCC(=O)NCCc3ccccc3)n2)cc1OC	.	.	-1	.	.	.
COc1ccc2nc(SCC(=O)Nc3ccc(S(=O)(=O)Nc4nccc(C)n4)cc3)[nH]c2c1	28	?	2	28µM*	-8%[38.3 µM]	-4%
COc1ccc(-n2c(=O)c(-c3cc(F)cc(F)c3)nc3cncnc32)cc1	.	12%	.	.	-2%	.
O=C(c1ccc(Cl)cc1)N1CCC(O)(CSc2ccc(Cl)cc2)CC1	-9	16µM*	1	-11%	24%[38.3 µM]	-22%
O=S(=O)(NCc1ccc(Cl)cc1)c1ccc(Cl)nc1	?	6%	7	-8%	-5%[38.3 µM]	7%
O=C(O)Cn1c(SCc2cccc3ccccc23)nc2ccccc21	94	2%	4	25µM*	12%[38.3 µM]	7%
O=c1[nH]c(=O)n(C2CC(O)C(CO)O2)cc1C(F)(F)F (configuration not stated)	.	4%	.	-3%	-2%	-3%
COc1ccc(CCn2c(C)c(C(C)=O)c(C(C)=O)c2C)cc1OC	.	0%	.	.	5%	.
CCOC(=O)c1c(NC(=O)Cn2cnc3scc(-c4ccc(C)cc4)c3c2=O)sc(C)c1C	?	14µM*	4	-29%	-22%	2%
COCCCNC(=O)c1ccc(NC(C)=O)cc1	.	-2%	.	.	4%	.
Nc1ccccc1Nc1ccccc1	11	?	8	-23%	10%[38.3 µM]	-28%
CCCc1nc(N2CCOCC2)c(C#N)c2c1CCCC2	?	-158%	2	?	9%[38.3 µM]	-1%
COc1ccc(C(=O)c2sc3nc(C)cc(-c4cccs4)c3c2N)cc1OC	-82*	6%	.	-11%	7%	-2%
O=C(CNS(=O)(=O)c1ccccc1)NCC(=O)OCc1ccc(C(=O)c2ccccc2)cc1	30	-22%	.	20µM*	6%	1%
COc1cc2[nH]c(=S)n(Cc3ccco3)c(=O)c2cc1OC	-11	0.79µM*	-3	-12%	20%[38.3 µM]	-1%
